From PubChem BioAssay (EPA / NIEHS)
Results filed as inconclusive are left out. Active and inactive are the calls of the source. How the source made its calls: active means hit-call score of the fitted dose curve at least 0.9, where 1 is the maximum; inconclusive means response in the unintended direction; inactive means score below 0.9.

Each compound was assayed against Nucleoli Translocation, AR (gene 367) (UniProt P10275) (assay: UPITT_HCI_U2OS_AR_TIF2_Nucleoli_Antagonist: University of Pittsburgh U2OS Androgen Receptor-Transcriptional Intermediary Factor 2 (AR-TIF2) Antagonism High Content Imaging Assay for Nucleoli Translocation (AID 2283997)).
Nucleoli Translocation, AR (gene 367), sequence (P10275 whole entry, looked up, the tested form may be a part): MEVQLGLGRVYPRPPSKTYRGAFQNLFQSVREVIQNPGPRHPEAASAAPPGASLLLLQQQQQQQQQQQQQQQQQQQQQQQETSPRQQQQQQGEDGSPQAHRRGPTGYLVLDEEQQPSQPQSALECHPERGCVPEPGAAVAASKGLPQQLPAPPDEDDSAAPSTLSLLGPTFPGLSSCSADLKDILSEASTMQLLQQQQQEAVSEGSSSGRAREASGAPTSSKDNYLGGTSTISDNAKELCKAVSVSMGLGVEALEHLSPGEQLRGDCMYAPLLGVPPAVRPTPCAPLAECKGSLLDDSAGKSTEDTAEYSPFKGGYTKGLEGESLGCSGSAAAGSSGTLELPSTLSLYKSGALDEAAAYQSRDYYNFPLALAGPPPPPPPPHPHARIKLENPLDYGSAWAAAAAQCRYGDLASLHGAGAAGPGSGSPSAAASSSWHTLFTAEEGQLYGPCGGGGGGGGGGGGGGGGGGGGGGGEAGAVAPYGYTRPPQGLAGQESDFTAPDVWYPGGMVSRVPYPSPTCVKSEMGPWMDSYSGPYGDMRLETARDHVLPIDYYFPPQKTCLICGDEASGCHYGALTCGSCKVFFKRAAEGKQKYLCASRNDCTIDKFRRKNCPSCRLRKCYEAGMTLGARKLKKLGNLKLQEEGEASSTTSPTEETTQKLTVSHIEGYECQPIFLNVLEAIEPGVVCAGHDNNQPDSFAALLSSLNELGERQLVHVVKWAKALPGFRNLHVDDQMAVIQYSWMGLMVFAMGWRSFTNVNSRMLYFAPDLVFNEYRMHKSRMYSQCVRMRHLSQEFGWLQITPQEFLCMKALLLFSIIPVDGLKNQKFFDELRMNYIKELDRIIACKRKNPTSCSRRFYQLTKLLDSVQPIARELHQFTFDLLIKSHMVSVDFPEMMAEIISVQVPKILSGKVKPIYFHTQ
Description: UPITT_AR_TIF2_PPIB is a cell-based, high-content imaging assay that uses U2OS, a human osteosarcoma cell line, expressing a human androgen receptor fused to red fluorescent protein and the coactivator TIF2 fused to green fluorescent protein. UPITT_HCI_U2OS_AR_TIF2_Nucleoli_Antagonist is one of four assay components measured from the UPITT_AR_TIF2_PPIB assay. It is designed to make measurements of red fluorescence localized in the nucleolar region of the cell nucleus as detected with high-content fluorescent imaging.Data from the assay component UPITT_HCI_U2OS_AR_TIF2_Nucleoli_Antagonist was analyzed into 1 assay endpoint. This assay endpoint, UPITT_HCI_U2OS_AR_TIF2_Nucleoli_Antagonist, was analyzed in the positive analysis fitting direction relative to DHT as the baseline of activity. Using a type of binding reporter, measures of receptor for loss-of-signal activity can be used to understand the binding at the pathway-level as it relates to the gene AR.
Daughter plates containing 2 uL of 10 mM compounds in DMSO were prepared and replicated from the 384-well Library of Pharmacologically Active Compounds (LOPAC) master plates using the Bravo outfitted with a 384-well transfer head. Aluminum adhesive plate seals were applied with an Abgene Seal-IT 100 (Rochester, NY) plate sealer, and the plates were stored at -20 C in a Matrical MatriMinistore (Spokane, WA) automated compound storage and retrieval system. For screening, LOPAC daughter plates were withdrawn from -20C storage, thawed to ambient temperature, centrifuged 1-2 min at 50 g, and the plate seals were removed before the transfer of 98 uL of serum-free tissue culture medium (SFM) into wells using the BioTek Microflo liquid handler (BioTek, Winooski, VT) to generate a 200 uM intermediate stock concentration of library compounds (2.0% DMSO). The diluted compounds were mixed by repeated aspiration and dispensation using a 384-well P30 dispensing head on the Evolution P3 (EP3) liquid handling platform (PerkinElmer, Waltham, MA) and then 5 uL of diluted compounds was transferred to the wells of assay plates. In the LOPAC screen, compounds were individually tested at a final concentration of 20 uM (0.2% DMSO). After the diluted compounds had been transferred from the daughter plates to the primary HCS assay plates, aluminum adhesive plate seals were applied and the diluted daughter plates were stored frozen at -20C. To confirm active compounds identified in the primary screen, we withdrew the LOPAC daughter plates containing the 200 uM intermediate concentration of library compounds (2.0% DMSO) from -20C storage, thawed them to ambient temperature, centrifuged them for 1-2 min at 50 g, and removed the plate seals. A work list was generated to direct the Multiprobe Janus liquid handling platform (PerkinElmer) to cherry pick 75 uL from the wells of the diluted daughter plates that were flagged active in the primary screen and to reformat these into a 384-well plate hit confirmation daughter plate. Five microliters of primary HCS active compounds was then transferred into triplicate wells of assay plates using a 384-well P30 dispensing head on the Evolution P3 (EP3) liquid handling platform (PerkinElmer). […] Daughter plates containing 2 uL of the serially diluted compounds in DMSO were prepared and replicated from the 384-well serial dilution master plates using the Bravo outfitted with a 384-well transfer head. Aluminum adhesive plate seals were applied and plates were stored at -20C. […] The ImageXpress Ultra (IXU) platform (Molecular Devices LLC, Sunnyvale, CA) and The ImageXpress Micro (IXM) platform were used for imaging.
`NS(=O)(=O)C(F)(F)C(F)(F)C(F)(F)C(F)(F)C(F)(F)C(F)(F)C(F)(F)C(F)(F)F` was tested, and the AC50 was 82.7 µM (active). In the case of `CC1=C2C[C@H]3[C@@H](CC=C4C[C@@H](O)CC[C@@]43C)[C@@H]2CC[C@]12O[C@@H]1C[C@H](C)CN[C@H]1[C@H]2C`, the outcome is reported as “inactive”. With `CCOC(=O)C(O)(c1ccc(Cl)cc1)c1ccc(Cl)cc1` the AC50 was 13.3 µM (active). `c1cc2ccc3cccc4ccc(c1)c2c34` was tested, and the outcome was “inactive”. `O=C(NC(=O)c1c(F)cccc1F)Nc1cc(Cl)c(OC(F)(F)C(F)F)c(Cl)c1` was tested, and the outcome was “inactive”. `CCNc1nc(NC(C)C)nc(SC)n1` was tested, and the outcome was “inactive”. With `Cc1ccccc1CO[C@@H]1C[C@@]2(C(C)C)CC[C@]1(C)O2` the outcome was “inactive”. In the case of `O=C(N[C@H]1CN2CCC1CC2)c1cc2ccoc2cn1`, the outcome is reported as “inactive”. With `c1ccc(-c2ccccc2)cc1` the outcome was “inactive”. `C=CC(=O)NCNC(=O)C=C` was tested, and the outcome was “inactive”. With `CCCCCCCCOC(=O)c1ccccc1C(=O)OCCCCCCCC` the outcome was “inactive”.
